Activity calls are given as the source filed them.

A short description of experiment [1]: small molecules captured by biotinylated probe aFSTL3 – biochemical, small-molecule microarray, fluorescence 635/667, stem cell growth factor project, primary screen (AID 1064).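 Also: measures binding of the biotinylated anti-FSTL3 antibody to printed compounds.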 The note with it: higher = more signal.
The nature of experiment [2]: binders from COS7 lysate, DM2A8 probe, primary screen, torsin A project, cell lysate, small-molecule microarray, fluorescence 635/667 (AID 1065). The note with it: higher = more signal, COS7 lysate expressing mutant human TOR1A.
Experiment [3] is described as follows: small molecules captured by biotinylated probe aFGF2 – biochemical, small-molecule microarray, fluorescence 635/667, stem cell growth factor project, primary screen (AID 1067).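 Also: measures binding of biotinylated aFGF2 protein to printed compounds on slides; z-score merges feature fluorescence and signal-to-noise across triplicate slides.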 The note with it: higher = more signal.
Experiment [4] can be described thus: small molecules captured by biotinylated probe aFGF10 – biochemical, small-molecule microarray, fluorescence 635/667, stem cell growth factor project, primary screen (AID 1071).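 Also: score merges 667 nm spot intensity and signal to noise from triplicate slides.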 The note with it: higher = more signal.
The target in experiment [5] is Neurogenic locus notch homolog protein 2 (Homo sapiens) (UniProt Q04721). Description: small molecules binding Notch2 protein – biochemical, small-molecule microarray, 635 nm fluorescence, stem cell growth factors, primary screen (AID 1073). The note with it: higher = more signal.
Experiment [6] concerns the target Pro-neuregulin-1, membrane-bound isoform (Homo sapiens) (UniProt Q02297). Nature of the experiment: small molecules binding neuregulin-1 protein – biochemical, small-molecule microarray, fluorescence 635/667, psychiatric disease protein project, primary screen (AID 1075).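 Also: score combines 667 nm spot fluorescence with signal to noise.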 The note with it: NRG1 binding, 635 nm fluorescence, higher = more signal.
Experiment [7] deals with Neuregulin-1 EGF-like domain. Nature of the experiment: small molecules binding NRG1 EGF domain – biochemical, small-molecule microarray, 635 nm fluorescence, primary screen (AID 1081).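 Also: binding of the protein to compounds printed on small-molecule microarray slides.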 The note with it: higher = more signal.
The nature of experiment [8]: FRG1 expression reporter modulators in myotubes – cell-based, C2C12 myotubes, firefly/Renilla luciferase, luminescence, FRG1 inhibition for FSHD, primary screen (AID 1084). The note with it: FRG1 promoter luciferase, higher = more signal, called active from +8 up or from −8 down.
Experiment [9] is described as follows: small molecules captured by biotinylated probe aFST – biochemical, small-molecule microarray, fluorescence 635/667, stem cell growth factor project, primary screen (AID 1086).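 Also: score merges 667 nm fluorescence with signal-to-noise of each printed compound spot.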 The note with it: higher = more signal.
Experiment [10] can be described thus: binders of probe aHhip on microarray, primary screen, stem cell growth factor project, biochemical, small-molecule microarray, fluorescence 635/667 (AID 1087).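 Also: score merges spot fluorescence at 667nm with spot signal to noise ratio.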 The note with it: higher = more signal.
Experiment [11] concerns PRMT1 (protein arginine N-methyltransferase 1). Nature of the experiment: small molecules binding arginine methyltransferase PRMT1 – biochemical, small-molecule microarray, 635 nm fluorescence, primary screen (AID 1088).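 Also: binding of Prmt1 protein to compounds spotted on small-molecule microarray slides.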 The note with it: higher = more signal.
Experiment [12] in a line: growth effects on S. cerevisiae YJM789 – YJM789 clinical isolate, OD600, 24 h, basal, primary screen (AID 1089).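 Also: growth of clinical yeast isolate S. cerevisiae YJM 789 seeded 1000 cells per well; test concentration not given here.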 The note with it: higher = more signal, called active from +8 up or from −8 down.
Experiment [13] can be described thus: S. pombe growth modifiers, basal conditions – strain 972, OD600, 24 h, no modulator, primary screen (AID 1090).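 Also: basal condition with compound alone and no growth modifier present; test concentration not given here.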 The note with it: S. pombe 972 growth, higher = more signal, called active from +8 up or from −8 down.
A short description of experiment [14]: budding yeast growth modifiers under rapamycin – strain BY4716, OD600, 96 h, primary screen (AID 1091). Also: test concentration not given here. The note with it: S. cerevisiae BY4716 + rapamycin, higher = more signal, called active from +8 up or from −8 down.
In experiment [15] the target is Torsin-1A-interacting protein 2 (Homo sapiens) (UniProt Q8NFQ8). Description: small molecules binding lysate-expressed LULL1 – cell lysate, human LULL1 lysate, 635/667 nm fluorescence, primary screen (AID 1092).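 Also: probe is lysate of COS7 cells overexpressing human LULL1; score merges per-feature 667 nm fluorescence with signal-to-noise.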 The note with it: small-molecule microarray, hLULL1 lysate binding, 635 nm fluorescence; higher = more signal.
Chain of Torsin-1A-interacting protein 2 (Homo sapiens) (Q8NFQ8 whole entry, looked up): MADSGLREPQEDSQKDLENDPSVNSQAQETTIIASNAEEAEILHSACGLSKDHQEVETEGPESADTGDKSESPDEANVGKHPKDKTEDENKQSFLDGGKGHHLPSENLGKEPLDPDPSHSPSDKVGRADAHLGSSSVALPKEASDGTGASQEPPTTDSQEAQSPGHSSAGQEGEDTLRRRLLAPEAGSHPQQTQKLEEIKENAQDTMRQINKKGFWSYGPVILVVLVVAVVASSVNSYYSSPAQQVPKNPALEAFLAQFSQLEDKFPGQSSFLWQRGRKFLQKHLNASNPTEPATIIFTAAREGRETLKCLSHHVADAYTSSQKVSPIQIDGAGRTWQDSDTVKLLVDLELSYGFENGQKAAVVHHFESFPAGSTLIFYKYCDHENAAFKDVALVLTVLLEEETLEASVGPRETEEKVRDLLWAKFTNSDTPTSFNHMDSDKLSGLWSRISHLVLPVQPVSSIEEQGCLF
Experiment [16] can be described thus: optical density change of DRC41 E. coli – strain DRC41, OD650, 24 h, E. coli filamentation project, primary screen (AID 1093).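 Also: MC1000 strain lacking acrAB efflux and sulA so SOS filamentation is blocked; test concentration not given here.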 The note with it: E. coli DRC41 growth, higher = more signal, called active from +8 up or from −8 down.
A short description of experiment [17]: probe aLefty2 binding to arrayed compounds – biochemical, biotinylated probe, 635/667 nm fluorescence, primary screen (AID 1094).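 Also: score merges spot fluorescence near 667 nm with spot signal-to-noise ratio.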 The note with it: small-molecule microarray, higher = more signal.
For experiment [18], the system named is Noggin (protein binding on small-molecule microarray). Description: small molecules binding Noggin protein – biochemical, 635/667 nm fluorescence, primary screen (AID 1095).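 Also: score merges 667 nm feature fluorescence with signal to noise over triplicate slides.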 The note with it: 635 nm fluorescence, higher = more signal.
In experiment [19] the target is Neurogenic locus notch homolog protein 3 (Homo sapiens) (UniProt Q9UM47). Nature of the experiment: small molecules binding NOTCH3 protein – biochemical, 635/667 nm fluorescence, primary screen (AID 1096). The note with it: small-molecule microarray, 635 nm fluorescence, higher = more signal.
Chain of Neurogenic locus notch homolog protein 3 (Homo sapiens) (Q9UM47 whole entry, looked up): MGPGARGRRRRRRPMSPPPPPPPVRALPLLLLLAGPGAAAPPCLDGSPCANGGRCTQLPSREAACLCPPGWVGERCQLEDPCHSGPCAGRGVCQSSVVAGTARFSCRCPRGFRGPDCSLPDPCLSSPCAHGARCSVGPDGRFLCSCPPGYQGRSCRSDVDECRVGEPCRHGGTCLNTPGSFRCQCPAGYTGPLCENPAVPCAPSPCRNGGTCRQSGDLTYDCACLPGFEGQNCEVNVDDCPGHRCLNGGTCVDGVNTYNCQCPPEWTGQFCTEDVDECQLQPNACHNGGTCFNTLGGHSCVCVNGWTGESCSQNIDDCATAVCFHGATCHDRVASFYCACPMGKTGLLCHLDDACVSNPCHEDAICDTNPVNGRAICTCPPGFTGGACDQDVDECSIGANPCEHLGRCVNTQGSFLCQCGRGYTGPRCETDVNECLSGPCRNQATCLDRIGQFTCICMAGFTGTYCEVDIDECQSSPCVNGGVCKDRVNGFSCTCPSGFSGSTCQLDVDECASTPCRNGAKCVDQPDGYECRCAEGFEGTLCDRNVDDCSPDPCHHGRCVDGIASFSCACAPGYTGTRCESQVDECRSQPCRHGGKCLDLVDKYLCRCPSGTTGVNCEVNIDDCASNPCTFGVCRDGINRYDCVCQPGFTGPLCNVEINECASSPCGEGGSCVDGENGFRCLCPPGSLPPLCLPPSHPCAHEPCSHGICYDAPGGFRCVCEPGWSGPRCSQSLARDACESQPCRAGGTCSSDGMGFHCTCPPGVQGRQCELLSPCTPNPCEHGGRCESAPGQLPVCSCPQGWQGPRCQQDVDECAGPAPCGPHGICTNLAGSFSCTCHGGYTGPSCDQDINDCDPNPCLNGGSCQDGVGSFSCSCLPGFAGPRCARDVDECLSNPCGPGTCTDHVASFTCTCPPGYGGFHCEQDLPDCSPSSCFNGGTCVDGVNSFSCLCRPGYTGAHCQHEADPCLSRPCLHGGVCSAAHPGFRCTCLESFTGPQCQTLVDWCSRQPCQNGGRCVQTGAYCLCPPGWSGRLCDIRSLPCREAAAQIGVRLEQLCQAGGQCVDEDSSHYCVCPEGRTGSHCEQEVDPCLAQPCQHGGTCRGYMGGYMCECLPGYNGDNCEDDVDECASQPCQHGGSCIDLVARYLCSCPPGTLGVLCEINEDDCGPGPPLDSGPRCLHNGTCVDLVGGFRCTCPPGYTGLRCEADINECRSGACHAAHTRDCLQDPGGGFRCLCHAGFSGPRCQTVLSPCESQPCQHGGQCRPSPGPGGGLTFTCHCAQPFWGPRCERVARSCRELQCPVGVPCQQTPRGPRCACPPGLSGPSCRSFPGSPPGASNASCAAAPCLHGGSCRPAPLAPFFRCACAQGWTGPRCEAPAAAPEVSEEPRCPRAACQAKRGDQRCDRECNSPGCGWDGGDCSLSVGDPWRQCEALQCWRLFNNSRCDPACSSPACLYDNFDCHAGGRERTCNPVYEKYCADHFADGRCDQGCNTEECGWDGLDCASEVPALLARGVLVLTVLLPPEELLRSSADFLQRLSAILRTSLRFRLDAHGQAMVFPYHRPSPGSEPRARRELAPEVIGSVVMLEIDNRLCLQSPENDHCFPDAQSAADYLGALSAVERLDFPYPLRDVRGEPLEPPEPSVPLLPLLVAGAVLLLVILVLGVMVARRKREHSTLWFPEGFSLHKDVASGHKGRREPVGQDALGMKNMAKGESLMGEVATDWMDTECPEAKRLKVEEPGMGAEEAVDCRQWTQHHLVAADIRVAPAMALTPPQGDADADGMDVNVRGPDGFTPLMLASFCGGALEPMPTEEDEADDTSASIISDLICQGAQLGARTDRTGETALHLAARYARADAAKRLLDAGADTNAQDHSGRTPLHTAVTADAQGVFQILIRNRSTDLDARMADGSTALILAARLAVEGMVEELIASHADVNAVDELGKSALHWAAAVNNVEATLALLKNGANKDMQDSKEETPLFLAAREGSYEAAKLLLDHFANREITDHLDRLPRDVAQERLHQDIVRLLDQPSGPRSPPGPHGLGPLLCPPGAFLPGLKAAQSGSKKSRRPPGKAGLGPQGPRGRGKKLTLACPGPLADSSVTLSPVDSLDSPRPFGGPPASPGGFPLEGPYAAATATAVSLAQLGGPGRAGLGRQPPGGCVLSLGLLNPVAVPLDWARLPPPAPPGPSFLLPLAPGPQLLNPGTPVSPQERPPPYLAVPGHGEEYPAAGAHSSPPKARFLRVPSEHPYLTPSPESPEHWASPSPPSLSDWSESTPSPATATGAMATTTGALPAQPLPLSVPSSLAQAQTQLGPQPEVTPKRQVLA
Experiment [20] is described as follows: probe aEGFR binding to arrayed compounds – biochemical, biotinylated probe, 635/667 nm fluorescence, primary screen (AID 1097).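 Also: probe is a biotinylated anti-EGFR antibody binding compounds printed on slides; score combines fluorescence near 667 nm and signal to noise of each spot.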 The note with it: small-molecule microarray, higher = more signal.

Chain of Pro-neuregulin-1, membrane-bound isoform (Homo sapiens) (Q02297 whole entry, looked up, the tested form may be a part, canonical isoform): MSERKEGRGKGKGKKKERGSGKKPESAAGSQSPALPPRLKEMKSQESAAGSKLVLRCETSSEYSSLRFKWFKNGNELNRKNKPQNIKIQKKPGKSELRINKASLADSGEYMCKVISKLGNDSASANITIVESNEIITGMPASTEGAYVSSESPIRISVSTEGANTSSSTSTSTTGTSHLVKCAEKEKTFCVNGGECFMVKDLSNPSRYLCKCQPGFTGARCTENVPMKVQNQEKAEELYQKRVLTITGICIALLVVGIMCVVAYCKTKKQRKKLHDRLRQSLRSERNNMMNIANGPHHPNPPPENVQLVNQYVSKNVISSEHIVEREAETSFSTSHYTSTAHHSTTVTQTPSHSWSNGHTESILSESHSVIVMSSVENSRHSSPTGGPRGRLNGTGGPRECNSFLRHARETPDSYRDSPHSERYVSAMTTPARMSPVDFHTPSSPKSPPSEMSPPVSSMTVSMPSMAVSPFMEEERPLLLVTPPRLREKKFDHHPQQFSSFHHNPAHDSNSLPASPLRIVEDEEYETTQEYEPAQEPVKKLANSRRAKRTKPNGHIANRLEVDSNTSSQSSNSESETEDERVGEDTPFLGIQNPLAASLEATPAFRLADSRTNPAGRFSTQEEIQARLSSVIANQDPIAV

As for `[N-]=[N+]=NCc1ccccc1[C@@H]1OC(c2ccc(OCCCO)cc2)=N[C@]1(Cc1ccccc1)C(=O)N1CCOCC1`, the composite z-score was 0.351 in [1]; 1.51 in [2]; 0.122 in [3]; 0.875 in [4]; 1.55 in [5]; 1.68 in [6]. For the same compound, the composite z-score in experiment [7] was 1.25; in [9] it was 0.804; in experiment [10] it was 0.778; in experiment [11], 1.53; in experiment [15], 3.52; in experiment [17], 0.422. The composite z-score in experiment [18] was 0.671; in experiment [19], 1.11; in [20], 0.256. Moreover, the z-score was -1.42 (inactive) in [8]; -0.655 (inactive) in experiment [12]; -0.42 (inactive) in experiment [13]; 0.303 (inactive) in [14]; 0.986 (inactive) in experiment [16].

Take `Cc1ccc(C2CC=C(C(=O)O)CN2S(=O)(=O)c2ccc(C)cc2)cc1` (stereo not given): the composite z-score is 0.004 in experiment [1]; 0.157 in [2]; -0.0258 in experiment [3]; 0.0852 in [4]; 0.677 in [5]; 1.97 in experiment [6]. The composite z-score amounted to 0.937 in experiment [7]; 0.374 in [9]; 0.0749 in experiment [10]; 0.732 in [11]; 2.49 in [15]; 0.0527 in [17]. Further, the composite z-score was 0.153 in experiment [18], 0.984 in [19] and -0.071 in experiment [20]. The z-score in [8] was -2.06 (inactive); in experiment [12] it was 0.0388 (inactive); in experiment [13], 1.02 (inactive); in experiment [14], 0.856 (inactive); in experiment [16] it was -1.16 (inactive).

`CCCCCCc1nc(CCCc2cc3c(c(CCCCCC)n2)[Si](C(C)C)(C(C)C)O[C@H]3c2ccccc2)cc2c1[Si](C(C)C)(C(C)C)O[C@H]2c1ccccc1`: the composite z-score was -0.342 in experiment [1]; -0.244 in [2]; -0.109 in [3]; -0.217 in experiment [4]; -0.253 in [5]; -0.47 in experiment [6]. The composite z-score is -0.744 in [7]; 0.163 in experiment [9]; -0.277 in experiment [10]; 0.0913 in experiment [11]; -0.769 in [15]; -0.233 in [17]. For the same compound, the figures for the composite z-score in experiment [18], in experiment [19] and in experiment [20] were 0.522, 0.279 and -0.11, respectively. The z-score in [8] was -0.364 (inactive); in experiment [12] it was -0.449 (inactive); in [13], -0.643 (inactive); in experiment [14], -0.146 (inactive); in [16], -1.43 (inactive).

Take `CC(C)=NOCc1cccc(-c2cc(-c3ccccc3)no2)c1`: the composite z-score in experiment [1] is -0.575; in experiment [2], 0.221; in experiment [3], -0.0767; in experiment [4], 0.717; in experiment [5], 0.0486; in experiment [6] it was 0.205. Besides, the composite z-score in [7] is 0.345; in experiment [9], 0.376; in experiment [10], 0.0024; in experiment [11] it was 1.27; in experiment [15], 1.18; in experiment [17], -0.0375. In addition, the composite z-score is 0.7 in [18], 0.881 in experiment [19] and 0.161 in experiment [20]. The z-score in experiment [8] is 0.603 (inactive); in experiment [12], -0.366 (inactive); in experiment [13], -21 (active); in experiment [14] it was -0.442 (inactive); in [16], 0.533 (inactive).

For `COC(=O)[C@H](C)NC(=O)CCC1CC(OC(=O)NCc2ccc3c(c2)OCO3)CC2(CCCC(COC(=O)NCCOc3ccccc3)O2)O1` (stereo not given in full), the composite z-score was -0.426 in [1]; 0.898 in experiment [2]; -0.122 in experiment [3]; 0.325 in experiment [4]; 1.06 in experiment [5]; 0.689 in experiment [6]. Besides, the composite z-score in [7] is 1.04; in [9], 0.91; in experiment [10], -0.479; in experiment [11], 1.55; in [15] it was 1.57; in [17], -0.147. The composite z-score in [18] was 0.737; in experiment [19] it was 1.07; in experiment [20], -0.165. The z-score was -0.503 (inactive) in experiment [8]; -1.31 (inactive) in [12]; 0.26 (inactive) in experiment [13]; 0.303 (inactive) in experiment [14]; -1.16 (inactive) in experiment [16].

As for `COC(=O)CC=C[C@H](C)[C@@H](OCc1ccccc1Br)C(C)C`, the composite z-score in experiment [1] was -0.188; in experiment [2] it was 0.398; in experiment [3] it was -0.191; in experiment [4], 0.189; in experiment [5] it was 0.0089; in experiment [6] it was -0.252. Moreover, the composite z-score in experiment [7] was -0.334; in [9], -0.0799; in experiment [10] it was -0.306; in experiment [11], 0.204; in experiment [15], -0.117; in experiment [17], -0.228. Besides, the values for the composite z-score in [18], in [19] and in experiment [20] were 0.168, -0.0294 and -0.167, respectively. Also, the z-score was -0.749 (inactive) in experiment [8]; -0.0851 (inactive) in experiment [12]; -0.552 (inactive) in [13]; 0.393 (inactive) in [14]; -0.295 (inactive) in [16].

The values above are taken from PubChem BioAssay.
